# Test results from PubChem BioAssay.
# Activity calls are given as the source filed them.
# Target: Albumin (Bos taurus) (UniProt P02769)
# Experiment: compounds binding labelled BSA control protein – biochemical, small-molecule microarray, Alexa647 label, 635/667 nm fluorescence, artefact control for SMM control protein annotation, profiling panel (AID 1118);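 also: score merges 667 nm emission intensity and signal-to-noise per printed compound spot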
# Conditions: BSA-A647 binding, fluorescence 635 nm, higher = more signal
# Albumin (Bos taurus), sequence (P02769 whole entry, looked up): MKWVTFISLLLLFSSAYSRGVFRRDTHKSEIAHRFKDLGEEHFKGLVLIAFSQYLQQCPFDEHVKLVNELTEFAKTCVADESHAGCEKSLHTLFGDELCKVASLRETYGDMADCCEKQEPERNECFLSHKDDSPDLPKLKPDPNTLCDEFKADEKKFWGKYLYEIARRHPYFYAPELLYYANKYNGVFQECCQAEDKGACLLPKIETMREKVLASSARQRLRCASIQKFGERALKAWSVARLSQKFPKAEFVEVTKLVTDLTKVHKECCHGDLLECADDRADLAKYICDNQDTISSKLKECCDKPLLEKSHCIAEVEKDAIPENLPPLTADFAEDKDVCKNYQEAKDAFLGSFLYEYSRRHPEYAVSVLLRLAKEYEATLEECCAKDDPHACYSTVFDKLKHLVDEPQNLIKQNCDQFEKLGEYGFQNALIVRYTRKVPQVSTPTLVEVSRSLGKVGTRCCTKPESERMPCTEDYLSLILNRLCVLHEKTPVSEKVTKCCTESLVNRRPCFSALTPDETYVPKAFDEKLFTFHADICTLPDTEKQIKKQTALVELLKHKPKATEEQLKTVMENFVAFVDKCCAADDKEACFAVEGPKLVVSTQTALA
row,SMILES,composite z-score
1,CN1C(=O)C2C=CC(C(O)c3ccc(-c4ccccc4)s3)N(N(c3ccccc3)c3ccccc3)C2C1=O (stereo not drawn),0.828
2,COc1ccc(CCNC(=O)[C@@]2(Sc3ccc(C)cc3)CC(=O)N(C3CCCCC3)[C@@H]2c2ccc(CO)cc2I)cc1,0.805
3,C=CCNC(=O)[C@H]1[C@@H]2C(=O)O[C@@H](c3ccccc3)[C@@H](c3ccccc3)N2[C@@H](c2ccccc2OCCO)[C@]12C(=O)Nc1ccc(C#CC3=CCCCC3)cc12,0.039
4,C[N+](C)(C)CCCC[C@@H]1NC(=O)[C@@H]2C[C@H](C(=O)NCCCCCN)[C@H](c3cccc(OCCO)c3)N2C1=O,0.924
5,C=C/C=C/[C@H]1C(=C)CN([C@@H](Cc2ccccc2)C(=O)OC)[C@@H]1[C@H](O)Cc1ccccc1,-0.668
6,CN1C(=O)C2C=CC(C(O)c3ccc(I)cc3)N(N3CCCCC3)C2C1=O (stereo not drawn),0.999
7,O=C1[C@H]2C=C(Br)[C@H](C[C@@H]2c2ccccc2)[C@@]12CO2,-0.6

# Tested on: not listed separately
# Experiment: probe aXIP binding to arrayed compounds – biochemical, NeuroSMM set, 635/667 nm fluorescence, primary screen (AID 1119);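 also: probe is the protein aXip251-270 applied at 1 µg/mL to compound-printed slides; binding of probe to printed compounds measured as 667 nm fluorescence plus signal to noise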
# Conditions: small-molecule microarray, higher = more signal, called active from +8 up or from −8 down
row,SMILES,composite Z-score
1,COC(=O)[C@@]1(Cc2ccc(OC)cc2)[C@H]2c3cc(C(=O)N4CCCC4)n(Cc4ccsc4Br)c3C[C@H]2CN1C(=O)c1ccccc1,0.387 (inactive)
2,CCOC(=O)C[C@H]1[C@H](OC(=O)Cc2ccc3c(c2)OCO3)[C@@H](NC(=O)c2ccc(-c3ccccc3)cc2)c2cc(OCCCO)ccc2N1C(=O)c1ccc2ccccc2n1,-0.549 (inactive)
3,COC(=O)[C@@]1(Cc2ccc(F)cc2)[C@H]2c3cc(C(=O)N(C)C)n(CC4CC4)c3C[C@H]2CN1C(=O)c1ccccc1,-0.0191 (inactive)
4,CCCCC(=C=CC[C@@H](O)c1ccccc1OCCO)CCO,0.35 (inactive)
5,COc1ccc([Si](C)(C)[C@@H]2[C@@H](CCO)O[C@]3(C(=O)N(Cc4ccc(N5C(=O)COc6ccccc65)cc4)c4ccccc43)[C@H]2C)cc1,-0.539 (inactive)
6,CC1CC/C=C\[C@H]2OC34C=CCN(Cn5nnc6ccccc65)C(=O)[C@H]3N(C(CO)C(C)C)C(=O)[C@@H]4C2C(=O)O1 (stereo partly drawn),-0.0775 (inactive)
7,CCCCN1CC=CC23O[C@@H]4/C=C\CCC(C)OC(=O)C4[C@H]2C(=O)N(CCCCCO)[C@@H]3C1=O (stereo partly drawn),0.114 (inactive)
8,O=C1C[C@]2(c3ccc([N+](=O)[O-])cc3)C(=O)N(CCN3CCOCC3)c3cc(CO)ccc3[C@H]2N1C1CCCCC1,-0.598 (inactive)
9,O=C(O)[C@@]1(CCS(=O)(=O)c2ccccc2)COC(c2ccc(OCCCO)cc2)=N1,0.714 (inactive)
10,COc1ccc(C(O)C2C=CC3C(=O)N(c4ccccc4)C(=O)C3N2Nc2ccc(C(C)C)cc2)cc1OCc1ccccc1 (stereo not drawn),0.868 (inactive)
11,CC(C)C(=C=CC[C@@H](O)c1ccccc1OCCO)CCO,-0.519 (inactive)
12,CN(C)C(=O)[C@]1(Cc2ccccc2CN=[N+]=[N-])N=C(c2ccc(OCCCO)cc2)O[C@@H]1c1ccccc1CN=[N+]=[N-],-0.384 (inactive)
13,COc1ccc(C(=O)Nc2cccc(CN3C(=O)[C@]4(O[C@H](CCO)[C@@H]([Si](C)(C)c5ccc(OC)cc5)[C@@H]4C)c4ccccc43)c2)cc1,-0.494 (inactive)
14,CCCCCC1=C2CNC(CCC)(C(=O)OC)C=C2C(C)C1=O (stereo not drawn),0.956 (inactive)
15,CCOC(=O)C[C@H]1[C@H](OC(=O)c2cc3ccccc3oc2=O)[C@@H](NC(=O)Cc2ccc(OC)cc2)c2cc(OCCCO)ccc2N1C(=O)c1ccccc1,0.311 (inactive)
16,COc1ccc([C@H]2C[C@H]3C(Br)=C[C@@H]2C(=O)[C@]32CO2)cc1,-0.624 (inactive)
17,CCOC(=O)C1=CCC(c2ccccc2)N(S(=O)(=O)CC[Si](C)(C)C)C1 (stereo not drawn),0.0503 (inactive)
18,O=C1NCC(=O)N2[C@@H]1C[C@@H](C(=O)O)[C@H]2c1cccc(OCCO)c1,10.2 (active)

row,SMILES,composite Z-score
1,COCCOC(=O)N1C(=O)[C@@]2(c3cc(C#CC4=CCCCC4)ccc31)[C@H](C(=O)N1CCc3cc(OC)c(OC)cc3C1)[C@H]1C(=O)O[C@H](c3ccccc3)[C@H](c3ccccc3)N1[C@@H]2c1ccc(OCCO)cc1,0.238 (inactive)
2,O=C(NCC(F)(F)F)[C@@H]1c2ccccc2C(=O)N(C2CCCCC2)[C@H]1c1ccc(CO)cc1,0.35 (inactive)
3,CC(C)OC(=O)C=C1C[C@@H](c2ccccc2C(F)(F)F)O[C@@H](c2ccccc2C(F)(F)F)O1,-0.309 (inactive)
4,COc1ccc([Si](C)(C)[C@H]2[C@H](CC(=O)N3Cc4ccccc4C[C@H]3CO)O[C@@]3(C(=O)N(Cc4ccc(N5CCC5=O)cc4)c4ccccc43)[C@@H]2C)cc1,-0.39 (inactive)
5,C=CCC(OC(C)=O)[C@@H]1[C@@H](N(Cc2cccc3ccccc23)C(=O)c2ccc(-c3ccccc3)cc2)c2cc(OCCCO)ccc2N1C(=O)Cc1ccc(OC)cc1 (stereo partly drawn),-0.829 (inactive)
6,COc1ccc(CCNC(=O)[C@@H]2c3ccccc3C(=O)N(C3Cc4ccccc4C3)[C@H]2c2ccc(CO)cc2)cc1,0.131 (inactive)
7,C=CCNC(=O)[C@H]1[C@@H]2C(=O)O[C@@H](c3ccccc3)[C@@H](c3ccccc3)N2[C@@H](c2ccc(O)cc2)[C@]12C(=O)N(C(=O)OCCOC)c1ccc(C#CCNC(N)=O)cc12,0.384 (inactive)
8,C=CCC(OC(C)=O)[C@@H]1[C@@H](N(Cc2ccc(-c3cccc(C(F)(F)F)c3)o2)C(=O)Cc2ccc(F)cc2)c2cc(OCCCO)ccc2N1C(=O)Cc1ccc(OC)cc1 (stereo partly drawn),-0.105 (inactive)
9,Cc1ccc(S[C@]2(C(=O)NCC(F)(F)F)CC(=O)N(C(C)C)[C@@H]2c2ccc(CO)cc2I)cc1,0.314 (inactive)
10,O=C1NC(=O)C2C1C=CC(C(O)c1ccccc1)N2Nc1ccc(Cl)cc1Cl (stereo not drawn),-0.199 (inactive)
11,COc1ccc([Si](C)(C)[C@H]2[C@H](CCO)O[C@@]3(C(=O)N(C)c4c(Br)cc(C)cc43)[C@@H]2C)cc1,-0.303 (inactive)
12,CN1C(=O)C2C=CC(C(O)c3ccc(-c4ccccc4)s3)N(N(c3ccccc3)c3ccccc3)C2C1=O (stereo not drawn),0.81 (inactive)
13,COc1ccc(CCNC(=O)[C@@]2(Sc3ccc(C)cc3)CC(=O)N(C3CCCCC3)[C@@H]2c2ccc(CO)cc2I)cc1,0.0371 (inactive)
14,C=CCNC(=O)[C@H]1[C@@H]2C(=O)O[C@@H](c3ccccc3)[C@@H](c3ccccc3)N2[C@@H](c2ccccc2OCCO)[C@]12C(=O)Nc1ccc(C#CC3=CCCCC3)cc12,1.86 (inactive)
15,C[N+](C)(C)CCCC[C@@H]1NC(=O)[C@@H]2C[C@H](C(=O)NCCCCCN)[C@H](c3cccc(OCCO)c3)N2C1=O,0.0926 (inactive)
16,C=C/C=C/[C@H]1C(=C)CN([C@@H](Cc2ccccc2)C(=O)OC)[C@@H]1[C@H](O)Cc1ccccc1,-0.624 (inactive)
17,CN1C(=O)C2C=CC(C(O)c3ccc(I)cc3)N(N3CCCCC3)C2C1=O (stereo not drawn),0.891 (inactive)
18,O=C1[C@H]2C=C(Br)[C@H](C[C@@H]2c2ccccc2)[C@@]12CO2,1.22 (inactive)
